Structures are written as SMILES. About 3,300 (8.5%) of roughly 39,000 compounds were called active. Many of the other results were omitted from the sample, so actives are more common in it than they were.

The test system of the assay is HepG2. Put plainly: cytotoxicity call (relative viability < 0.9). The conditions noted are these: 10 µM.
In the case of `CC(C)N1CC[C@@H](CNCc2ccc(Oc3ccccc3)cc2)Oc2c(NC(=O)c3ccncc3)cccc2C1=O`, the cytotoxicity call is “inactive”. `Cc1ccc(S(=O)(=O)N2C[C@H](O)COC[C@H]3O[C@H](CC(=O)N4CCc5ccccc5C4)CC[C@@H]32)cc1`: the cytotoxicity call is “inactive”. Consider `C[C@@H]1CCCCO[C@H](CN(C)Cc2ccncc2)[C@@H](C)CN([C@H](C)CO)C(=O)c2cc(NC(=O)Nc3ccc(C(F)(F)F)cc3)ccc2O1`, for which the cytotoxicity call is “inactive”. On to `C[C@@H]1CN([C@H](C)CO)C(=O)c2cc(NC(=O)NC3CCCCC3)ccc2O[C@H]1CN(C)C(=O)Nc1ccc(C(F)(F)F)cc1`, for which the cytotoxicity call is “inactive”.

On to `C[C@H](CO)N1C[C@H](C)[C@H](CN(C)Cc2ccc(C(=O)Nc3ccccc3N)cc2)Oc2ccc(NC(=O)Nc3cccc4ccccc34)cc2CC1=O`, for which the cytotoxicity call is “active”. Take `Cc1ccc(S(=O)(=O)N(C)C[C@@H]2Oc3ccc(NC(=O)Nc4ccc(C(F)(F)F)cc4)cc3C(=O)N([C@H](C)CO)C[C@@H]2C)cc1`: the cytotoxicity call is “active”. For `C[C@H](CO)N1C[C@H](C)[C@@H](CN(C)S(=O)(=O)c2ccc(F)cc2)OCCCC[C@H](C)Oc2ccc(NC(=O)Nc3ccc(C(F)(F)F)cc3)cc2C1=O`, the cytotoxicity call was “inactive”. `COc1ccc(S(=O)(=O)N(C)C[C@@H]2OCCCC[C@@H](C)Oc3ccc(NC(=O)CCCCCC(=O)Nc4ccccc4N)cc3C(=O)N([C@H](C)CO)C[C@@H]2C)cc1`: the cytotoxicity call was “inactive”. Take `C[C@H]1CN([C@@H](C)CO)C(=O)c2cc(C#CCN(C)C)cnc2O[C@@H]1CN(C)Cc1ccc2c(c1)OCO2`: the cytotoxicity call is “inactive”. Regarding `C[C@H]1CN([C@@H](C)CO)C(=O)c2cc(NS(=O)(=O)c3ccccc3)ccc2O[C@@H]1CN(C)Cc1ccc(Cl)c(Cl)c1`, the cytotoxicity call is “inactive”.

Regarding `O=C(CN1CCOCC1)N[C@H]1CC[C@@H](CCNS(=O)(=O)c2ccccc2F)O[C@@H]1CO`, the cytotoxicity call was “inactive”. Under `C[C@@H]1CN([C@@H](C)CO)C(=O)c2cc(NC(=O)NC3CCCCC3)ccc2O[C@@H](C)CCCCO[C@@H]1CN(C)S(=O)(=O)c1ccc(Cl)cc1` stands “inactive”. For the compound `C[C@@H]1CCCCO[C@@H](CN(C)C(=O)NC2CCCCC2)[C@@H](C)CN([C@H](C)CO)C(=O)c2cc(NS(=O)(=O)c3ccc(F)cc3)ccc2O1`, the cytotoxicity call was “inactive”. Consider `COc1ccccc1S(=O)(=O)N(C)C[C@H]1Oc2cc(C#CCC(C)C)ccc2S(=O)(=O)N([C@@H](C)CO)C[C@H]1C`, for which the cytotoxicity call is “active”. With `CN(C)Cc1cn(CC[C@@H]2CC[C@@H](NC(=O)Cc3cccnc3)[C@H](CO)O2)nn1`, the cytotoxicity call is “inactive”. Turning to `CC(C)(C)c1c(C(C)(C)C)c1=O`, the cytotoxicity call was “inactive”.

As for `COc1ccc([C@@H](NC(=O)C2CCN(Cc3ccc(Oc4ccccc4)cc3)CC2)c2ccccn2)cc1`, the cytotoxicity call is “inactive”. In the case of `COc1ccc(S(=O)(=O)N2C[C@H](O)COC[C@@H]3O[C@@H](CC(=O)N[C@@H]4CCN(Cc5ccccc5)C4)CC[C@H]32)cc1`, the cytotoxicity call was “inactive”. Take `CC(C)NC(=O)Nc1ccc2c(c1)C(=O)N([C@@H](C)CO)C[C@@H](C)[C@@H](CN(C)C(=O)Nc1ccc(F)cc1)OCCCC[C@@H](C)O2`: the cytotoxicity call is “inactive”. With `CC(C)NC(=O)N[C@H]1C=C[C@@H](CC(=O)NCCCN(C)C)O[C@@H]1CO`, the cytotoxicity call was “inactive”.

As to `C[C@H](CO)N1C[C@H](C)[C@H](CN(C)Cc2ccncc2)OCCCC[C@H](C)Oc2ccc(NC(=O)Nc3ccc(C(F)(F)F)cc3)cc2C1=O`, the cytotoxicity call was “active”.

On to `C[C@H]1CN([C@@H](C)CO)C(=O)Cc2cc(NC(=O)Cn3cnnn3)ccc2O[C@H]1CN(C)Cc1ccc(-c2ccccc2)cc1`, for which the cytotoxicity call is “inactive”.

For the compound `C[C@H](CO)N1C[C@H](C)[C@H](CN(C)Cc2ccc(Cl)c(Cl)c2)OCCCC[C@H](C)Oc2ccc(NC(=O)NC3CCCCC3)cc2C1=O`, the cytotoxicity call is “active”. Turning to `C[C@@H]1CN([C@@H](C)CO)C(=O)Cc2cc(NC(=O)Nc3ccc4c(c3)OCO4)ccc2O[C@@H]1CN(C)Cc1ccc(C(F)(F)F)cc1`, the cytotoxicity call was “inactive”. Under `C[C@@H]1CN([C@@H](C)CO)C(=O)c2cc(NC(=O)Nc3ccc(F)cc3)ccc2O[C@@H](C)CCCCO[C@H]1CN(C)Cc1ccc(Cl)c(Cl)c1` stands “inactive”; under `COc1ccc(S(=O)(=O)N(C)C[C@H]2Oc3ccc(NC(=O)NC(C)C)cc3CC(=O)N([C@@H](C)CO)C[C@H]2C)cc1`, “inactive”; under `CN1C(=O)c2cc(NC(=O)C3CCOCC3)ccc2OC[C@H]2O[C@H](CC(=O)NCCc3ccncc3)CC[C@H]21`, “inactive”. As for `C[C@@H]1CCCCO[C@@H](CN(C)C(=O)NC2CCCCC2)[C@@H](C)CN([C@@H](C)CO)C(=O)c2cc(NS(=O)(=O)c3cccs3)ccc2O1`, the cytotoxicity call was “inactive”.

`C[C@H]1CN([C@@H](C)CO)C(=O)c2cc(C#CCN(C)C)cnc2O[C@H]1CN(C)C(=O)c1ccc2c(c1)OCO2`: the cytotoxicity call is “inactive”.

Turning to `Cc1ccc(S(=O)(=O)N(C)C[C@H]2OCCCC[C@H](C)Oc3ccc(NC(=O)NC4CCCCC4)cc3C(=O)N([C@@H](C)CO)C[C@@H]2C)cc1`, the cytotoxicity call is “inactive”.

Turning to `COc1c2ccoc2cc2oc(=O)ccc12`, the cytotoxicity call is “inactive”.

Regarding `C[C@H](CO)N1C[C@H](C)[C@H](CN(C)S(=O)(=O)c2ccccc2)OCCCC[C@H](C)Oc2ccc(NC(=O)Nc3ccc(C(F)(F)F)cc3)cc2C1=O`, the cytotoxicity call was “inactive”. Turning to `NNC(=O)c1cccc([N+](=O)[O-])c1`, the cytotoxicity call was “inactive”. Under `COc1ccc(-c2cc(=O)c3c(O)c(OC)c(OC)c(OC)c3o2)cc1` stands “active”. Consider `COc1cnc(NS(=O)(=O)c2ccc(N)cc2)nc1`, for which the cytotoxicity call was “inactive”. Take `C[C@H]1CN([C@@H](C)CO)C(=O)c2cc(NC(=O)Nc3cccc4ccccc34)ccc2O[C@@H]1CN(C)Cc1ccncc1`: the cytotoxicity call was “inactive”. With `C[C@@H]1CN([C@H](C)CO)C(=O)c2cc(NC(=O)Nc3ccc4c(c3)OCO4)ccc2O[C@@H](C)CCCCO[C@@H]1CN(C)S(=O)(=O)c1ccc(F)cc1`, the cytotoxicity call is “inactive”. In the case of `C[C@H](CO)N1C[C@H](C)[C@@H](CN(C)Cc2ccc3c(c2)OCO3)OCCCC[C@H](C)Oc2ccc(NS(=O)(=O)c3ccc(Cl)cc3)cc2C1=O`, the cytotoxicity call was “inactive”.

As to `COc1ccccc1O[C@@H](C)C(=O)NN`, the cytotoxicity call was “inactive”.

As to `C[C@H](CO)N1C[C@H](C)[C@H](CN(C)S(=O)(=O)c2ccc(F)cc2)Oc2ncc(Br)cc2C1=O`, the cytotoxicity call is “inactive”.

`C[C@@H]1CN([C@@H](C)CO)C(=O)c2c(c3ccccc3n2C)-c2ccccc2CO[C@@H]1CN(C)CC1CCCCC1`: the cytotoxicity call was “active”. Consider `C=CCOC(=O)[C@H]1[C@@H]2C(=O)O[C@@H](c3ccccc3)[C@@H](c3ccccc3)N2[C@@H](c2ccc(OCCOC(=O)[C@H]3C[C@H]4C(=O)N[C@@H](Cc5ccccc5)C(=O)N4[C@H]3c3ccc(O)cc3)cc2)[C@]12C(=O)Nc1ccc(I)cc12`, for which the cytotoxicity call is “inactive”.

`Cc1ccc(S(=O)(=O)N(C)C[C@@H]2Oc3cc(Br)ccc3S(=O)(=O)N([C@H](C)CO)C[C@@H]2C)cc1`: the cytotoxicity call is “inactive”. Regarding `CCc1oc(CC[C@@H](CO)NC(=O)NCCn2cc(C3(O)CCCCC3)nn2)c(C(=O)OC)c1C(=O)OC`, the cytotoxicity call was “inactive”. As for `C[C@@H]1CN([C@H](C)CO)C(=O)c2cc(NC(=O)Nc3ccc(C(F)(F)F)cc3)ccc2O[C@@H]1CN(C)S(=O)(=O)c1ccc(F)cc1`, the cytotoxicity call was “active”. For the compound `COc1ccc(NC(=O)Nc2ccc3c(c2)C(=O)N([C@H](C)CO)C[C@@H](C)[C@@H](CN(C)C(=O)Nc2cccc4ccccc24)O3)cc1`, the cytotoxicity call was “inactive”. For `Cc1noc(C)c1NC(=O)Nc1ccc2c(c1)C(=O)N([C@H](C)CO)C[C@H](C)[C@@H](CN(C)C(=O)Nc1ccccc1)OCCCC[C@@H](C)O2`, the cytotoxicity call was “inactive”. Consider `CCCNC(=O)Nc1ccc2c(c1)OC[C@H](C)N(Cc1ccc(-c3ccccn3)cc1)C[C@@H](C)[C@@H](OC)CN(C)C2=O`, for which the cytotoxicity call is “inactive”. Under `O=C(C[C@H]1CC[C@H]2[C@@H](COC[C@@H](O)CN2S(=O)(=O)c2ccccc2Cl)O1)NCCc1ccncc1` stands “inactive”; under `Cc1ccc(S(=O)(=O)N(C)C[C@@H]2Oc3ccc(NC(=O)CCCN(C)C)cc3C(=O)N([C@H](C)CO)C[C@@H]2C)cc1`, “inactive”. With `Cc1ccc(S(=O)(=O)Nc2ccc3c(c2)C(=O)N([C@@H](C)CO)C[C@@H](C)[C@@H](CN(C)CC2CCCCC2)OCCCC[C@@H](C)O3)cc1`, the cytotoxicity call is “active”.

Consider `C[C@@H]1CCCCO[C@@H](CN(C)C(=O)c2ccccc2)[C@H](C)CN([C@H](C)CO)C(=O)c2cc(NC(=O)c3ccccc3)ccc2O1`, for which the cytotoxicity call is “inactive”. With `C[C@@H]1CCCCO[C@H](CN(C)Cc2ccc(Cl)c(Cl)c2)[C@H](C)CN([C@@H](C)CO)C(=O)c2cc(NC(=O)Nc3ccc(C(F)(F)F)cc3)ccc2O1`, the cytotoxicity call is “active”. In the case of `CC(C)NC(=O)N(C)C[C@H]1Oc2c(NS(=O)(=O)c3cn(C)cn3)cccc2C(=O)N([C@@H](C)CO)C[C@@H]1C`, the cytotoxicity call was “inactive”. For `C[C@H](CO)N1C[C@H](C)[C@@H](CN(C)Cc2cccc(F)c2)OCc2ccccc2-c2c(n(C)c3ccccc23)C1=O`, the cytotoxicity call was “inactive”.

Take `Cc1noc(C)c1S(=O)(=O)Nc1ccc2c(c1)CC(=O)N([C@H](C)CO)C[C@@H](C)[C@H](CN(C)S(=O)(=O)c1ccccc1)O2`: the cytotoxicity call was “inactive”. As to `C[C@@H]1CN([C@H](C)CO)C(=O)c2cccc(NC(=O)c3ccc(-c4nccs4)cc3)c2O[C@@H]1CN(C)Cc1ccccc1`, the cytotoxicity call is “inactive”. In the case of `COc1cc2c(Oc3ccc(NC(=O)C4(C(=O)Nc5ccc(F)cc5)CC4)cc3F)ccnc2cc1OCCCN1CCOCC1`, the cytotoxicity call is “active”. For `C[C@H](CO)N1C[C@H](C)[C@H](CN(C)Cc2ccc(-c3ccccc3)cc2)Oc2ccc(NC(=O)CCC(F)(F)F)cc2C1=O`, the cytotoxicity call was “active”.

In the case of `COc1ccc2c3c([nH]c2c1)[C@H](CO)N(C[C@]13CN(Cc2ccccc2F)C1)S(=O)(=O)c1cn(cn1)C`, the cytotoxicity call was “inactive”.

On to `CO[C@H](C(=O)[C@@H](O)[C@@H](C)O)[C@@H]1Cc2cc3cc(O[C@H]4C[C@@H](O[C@H]5C[C@@H](O)[C@H](O)[C@@H](C)O5)[C@@H](O)[C@@H](C)O4)c(C)c(O)c3c(O)c2C(=O)[C@H]1O[C@H]1C[C@@H](O[C@H]2C[C@@H](O[C@H]3C[C@](C)(O)[C@H](O)[C@@H](C)O3)[C@H](O)[C@@H](C)O2)[C@H](O)[C@@H](C)O1`, for which the cytotoxicity call was “active”. As for `CC(C)NC(=O)Nc1cccc2c1O[C@H](CN(C)Cc1ccc(C(=O)O)cc1)[C@H](C)CN([C@H](C)CO)C2=O`, the cytotoxicity call was “inactive”.

As to `C[C@H]1CN([C@@H](C)CO)C(=O)CCCn2cc(nn2)CO[C@@H]1CN(C)C(=O)Nc1ccnc(N2CCOCC2)c1`, the cytotoxicity call is “inactive”. `Cc1noc(C)c1NC(=O)Nc1ccc2c(c1)CC(=O)N([C@@H](C)CO)C[C@@H](C)[C@H](CN(C)C(=O)Nc1ccc(C(F)(F)F)cc1)O2`: the cytotoxicity call was “inactive”. Turning to `CCC(C)C1OC2(CCC1C)CC1CC(CC=C(C)C(OC3CC(OC)C(OC4CC(OC)C(O)C(C)O4)C(C)O3)C(C)C=CC=C3COC4C(O)C(C)=CC(C(=O)O1)C34O)O2` (stereo unspecified), the cytotoxicity call was “active”. Under `CC[C@@H](O)C[C@H]1CC[C@H]([C@@H](C)C(=O)O[C@@H](C)C[C@H]2CC[C@H]([C@@H](C)C(=O)O[C@@H](C)C[C@H]3CC[C@H]([C@@H](C)C(=O)O[C@@H](C)C[C@H]4CC[C@H]([C@@H](C)C(=O)O)O4)O3)O2)O1` stands “active”; under `CCC1C(=O)OCC1Cc1cncn1C.O=[N+]([O-])O` (stereo unspecified), “inactive”; under `CC1(C(=O)O)CCC2(C)CCC3(C)C(=CC(=O)C4C5(C)CCC(O)C(C)(C)C5CCC43C)C2C1` (stereo unspecified), “inactive”. For `C[C@H]1CCCCO[C@H](CN(C)C(=O)C2CCCCC2)[C@@H](C)CN([C@@H](C)CO)C(=O)c2cc(NC(=O)Nc3ccc4c(c3)OCO4)ccc2O1`, the cytotoxicity call is “inactive”.

Turning to `C[C@H](CO)N1C[C@H](C)[C@@H](CN(C)C(=O)Nc2ccccc2C(F)(F)F)OCc2cn(nn2)CCCC1=O`, the cytotoxicity call was “inactive”.

`CNS(=O)(=O)c1ccc(Cl)c(C(N)=O)c1`: the cytotoxicity call was “inactive”.

These data come from the antibiotic and cytotoxicity screens of Wong et al. (2023).
